Assay [1] addresses 5'-AMP-activated protein kinase catalytic subunit alpha-2 (Homo sapiens) (UniProt P54646). To be noted: at 1 µM.
Assay [2] deals with T1, NUAK family SNF1-like kinase 1 (Homo sapiens) (UniProt O60285).
T1 sequence (whole entry): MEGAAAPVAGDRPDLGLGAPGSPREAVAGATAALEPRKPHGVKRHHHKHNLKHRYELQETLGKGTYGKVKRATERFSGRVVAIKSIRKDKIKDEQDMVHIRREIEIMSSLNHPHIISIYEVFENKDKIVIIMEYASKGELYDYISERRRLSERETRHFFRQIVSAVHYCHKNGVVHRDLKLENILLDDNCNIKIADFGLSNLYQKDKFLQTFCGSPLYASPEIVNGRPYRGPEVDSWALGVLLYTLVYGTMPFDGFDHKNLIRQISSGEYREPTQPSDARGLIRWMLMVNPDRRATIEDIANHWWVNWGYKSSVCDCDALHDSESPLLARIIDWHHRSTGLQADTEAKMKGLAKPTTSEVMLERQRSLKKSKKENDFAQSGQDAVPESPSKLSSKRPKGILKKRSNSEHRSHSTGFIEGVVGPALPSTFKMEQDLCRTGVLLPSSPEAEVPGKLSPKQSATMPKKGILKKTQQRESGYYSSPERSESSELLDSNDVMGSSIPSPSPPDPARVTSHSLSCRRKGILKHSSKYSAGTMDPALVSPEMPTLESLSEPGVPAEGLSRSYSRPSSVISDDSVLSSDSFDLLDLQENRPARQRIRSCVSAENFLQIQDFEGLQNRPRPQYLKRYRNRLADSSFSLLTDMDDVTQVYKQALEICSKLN
To be noted: at 0.1 µM.

Assay [3] concerns the target T1, NUAK family SNF1-like kinase 1 (Homo sapiens). To be noted: at 1 µM.
Assay [4] deals with T2, Serine/threonine-protein kinase BRSK1 (Homo sapiens) (UniProt Q8TDC3).
T2 sequence (whole entry): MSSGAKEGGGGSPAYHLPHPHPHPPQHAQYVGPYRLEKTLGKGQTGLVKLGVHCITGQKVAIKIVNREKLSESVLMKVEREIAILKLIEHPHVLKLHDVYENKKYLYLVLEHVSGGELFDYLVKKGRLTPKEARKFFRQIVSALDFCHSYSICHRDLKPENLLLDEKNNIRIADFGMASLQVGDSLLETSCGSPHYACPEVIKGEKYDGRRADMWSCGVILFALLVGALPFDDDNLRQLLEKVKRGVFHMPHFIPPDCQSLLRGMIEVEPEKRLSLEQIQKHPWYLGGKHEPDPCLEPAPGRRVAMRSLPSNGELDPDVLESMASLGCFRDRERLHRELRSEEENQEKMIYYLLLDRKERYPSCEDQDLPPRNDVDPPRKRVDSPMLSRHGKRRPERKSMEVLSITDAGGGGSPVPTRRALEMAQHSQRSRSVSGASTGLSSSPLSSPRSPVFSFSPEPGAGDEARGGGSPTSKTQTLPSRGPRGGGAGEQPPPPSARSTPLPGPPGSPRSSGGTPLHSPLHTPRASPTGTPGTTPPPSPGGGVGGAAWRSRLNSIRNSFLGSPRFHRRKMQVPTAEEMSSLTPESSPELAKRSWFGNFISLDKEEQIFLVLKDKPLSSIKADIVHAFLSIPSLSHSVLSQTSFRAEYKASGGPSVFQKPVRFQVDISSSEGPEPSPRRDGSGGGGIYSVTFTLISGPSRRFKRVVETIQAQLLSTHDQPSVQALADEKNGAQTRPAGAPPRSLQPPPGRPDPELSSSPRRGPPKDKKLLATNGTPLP
The settings on record: at 0.1 µM.

For assay [5], the target named is T2, Serine/threonine-protein kinase BRSK1 (Homo sapiens). To be noted: at 1 µM.
In assay [6] the target is T3, Serine/threonine-protein kinase BRSK2 (Homo sapiens) (UniProt Q8IWQ3).
T3 sequence (whole entry): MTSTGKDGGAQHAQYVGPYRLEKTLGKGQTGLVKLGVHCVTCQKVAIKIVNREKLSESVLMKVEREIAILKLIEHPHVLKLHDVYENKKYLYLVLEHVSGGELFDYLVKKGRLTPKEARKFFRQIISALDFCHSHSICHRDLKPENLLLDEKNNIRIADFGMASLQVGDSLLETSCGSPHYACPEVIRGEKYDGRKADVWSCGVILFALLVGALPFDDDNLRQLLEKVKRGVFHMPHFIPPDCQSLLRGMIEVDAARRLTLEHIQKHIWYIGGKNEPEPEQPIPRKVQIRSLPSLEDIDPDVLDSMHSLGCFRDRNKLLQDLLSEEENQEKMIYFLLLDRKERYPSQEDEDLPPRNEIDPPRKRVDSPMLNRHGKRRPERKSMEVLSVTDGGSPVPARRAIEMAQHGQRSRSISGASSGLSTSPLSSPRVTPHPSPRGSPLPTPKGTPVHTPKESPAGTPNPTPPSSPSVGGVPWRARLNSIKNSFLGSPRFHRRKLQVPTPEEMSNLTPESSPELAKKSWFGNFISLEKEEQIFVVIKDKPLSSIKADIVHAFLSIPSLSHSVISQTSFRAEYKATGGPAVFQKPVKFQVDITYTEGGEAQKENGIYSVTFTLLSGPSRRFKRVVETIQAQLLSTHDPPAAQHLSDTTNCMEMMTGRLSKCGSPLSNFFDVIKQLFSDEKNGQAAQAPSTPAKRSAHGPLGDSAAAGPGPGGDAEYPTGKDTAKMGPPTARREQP
To be noted: at 0.1 µM.

The target of assay [7] is T3, Serine/threonine-protein kinase BRSK2 (Homo sapiens). To be noted: at 1 µM.
The target in assay [8] is Calcium/calmodulin-dependent protein kinase type 1D (Homo sapiens) (UniProt Q8IU85). The settings on record: at 0.1 µM.
Calcium/calmodulin-dependent protein kinase type 1D (Homo sapiens), sequence (Q8IU85 whole entry, looked up): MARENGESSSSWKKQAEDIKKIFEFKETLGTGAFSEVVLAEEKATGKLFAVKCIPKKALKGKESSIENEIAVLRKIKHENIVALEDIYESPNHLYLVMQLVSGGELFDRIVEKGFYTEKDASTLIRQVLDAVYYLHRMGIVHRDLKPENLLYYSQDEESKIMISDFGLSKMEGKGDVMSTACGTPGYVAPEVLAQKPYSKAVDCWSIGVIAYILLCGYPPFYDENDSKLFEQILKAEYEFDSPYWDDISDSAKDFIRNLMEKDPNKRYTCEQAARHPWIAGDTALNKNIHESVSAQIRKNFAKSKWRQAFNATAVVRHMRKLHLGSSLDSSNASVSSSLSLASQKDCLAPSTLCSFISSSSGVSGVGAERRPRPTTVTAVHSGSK
For assay [9] the target is unchanged. To be noted: at 1 µM.
Assay [10] addresses Calcium/calmodulin-dependent protein kinase type II subunit alpha (Homo sapiens) (UniProt Q9UQM7). The settings on record: at 0.1 µM.

SMILES strings stand for the structures.

5'-AMP-activated protein kinase catalytic subunit alpha-2 (Homo sapiens), sequence (P54646 whole entry, looked up): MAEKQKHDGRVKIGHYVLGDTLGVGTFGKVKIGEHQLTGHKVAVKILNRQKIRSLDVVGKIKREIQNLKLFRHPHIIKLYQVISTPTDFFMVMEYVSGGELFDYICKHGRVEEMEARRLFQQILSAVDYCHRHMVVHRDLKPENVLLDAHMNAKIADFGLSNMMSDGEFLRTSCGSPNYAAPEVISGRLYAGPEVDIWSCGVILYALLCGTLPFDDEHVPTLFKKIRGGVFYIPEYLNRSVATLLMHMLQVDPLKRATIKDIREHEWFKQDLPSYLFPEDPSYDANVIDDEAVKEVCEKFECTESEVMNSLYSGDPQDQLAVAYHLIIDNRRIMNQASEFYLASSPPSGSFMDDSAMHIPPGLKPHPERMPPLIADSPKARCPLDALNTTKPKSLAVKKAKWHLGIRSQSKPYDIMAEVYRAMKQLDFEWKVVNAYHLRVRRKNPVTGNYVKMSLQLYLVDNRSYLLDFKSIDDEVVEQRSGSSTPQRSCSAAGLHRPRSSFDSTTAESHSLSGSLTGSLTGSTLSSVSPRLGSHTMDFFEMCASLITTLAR
Calcium/calmodulin-dependent protein kinase type II subunit alpha (Homo sapiens), sequence (Q9UQM7 whole entry): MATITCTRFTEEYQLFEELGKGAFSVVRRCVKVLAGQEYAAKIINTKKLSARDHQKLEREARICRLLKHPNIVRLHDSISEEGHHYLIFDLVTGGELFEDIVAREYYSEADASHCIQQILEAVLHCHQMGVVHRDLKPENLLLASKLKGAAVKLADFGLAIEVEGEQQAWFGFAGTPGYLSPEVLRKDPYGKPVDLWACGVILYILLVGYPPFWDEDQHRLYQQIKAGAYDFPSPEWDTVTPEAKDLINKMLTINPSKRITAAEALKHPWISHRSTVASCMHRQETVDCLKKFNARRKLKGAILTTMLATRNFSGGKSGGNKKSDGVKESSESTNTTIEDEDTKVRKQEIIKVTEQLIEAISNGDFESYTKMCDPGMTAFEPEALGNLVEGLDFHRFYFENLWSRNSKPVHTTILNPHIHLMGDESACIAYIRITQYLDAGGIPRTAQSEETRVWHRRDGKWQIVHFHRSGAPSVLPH

For orientation: inhibition means the drop in the measured response relative to a control, in per cent. Regarding `CS(=O)(=O)Nc1cccc(-c2ccc3c(NC(=O)C4CC4)n[nH]c3c2)c1`, the inhibition in assay [1] is 6.02%; in [2], -0.11%; in assay [3], 1.95%; in [4], 3.46%; in assay [5] it was 18.7%; in assay [6] it was 2.32%. For the same compound, the inhibition is 19.1% in assay [7], 2.26% in [8], 1.87% in assay [9] and 7.84% in assay [10].

With `COc1cc(/C=N/Nc2ncnc3c2cnn3C(C)C)ccc1O`, the inhibition is 4.32% in assay [1]; 7.43% in assay [2]; 22.3% in assay [3]; 1.45% in assay [4]; 7.43% in assay [5]; 1.52% in assay [6]. Besides, the inhibition in [7] was 12.1%; in assay [8], 1.23%; in assay [9], 0.59%; in [10], -0.2%.

As to `COC(=O)Nc1nc2cc(Oc3ccc(NC(=O)Nc4cccc(Br)c4)cc3)ccc2[nH]1`, the inhibition in assay [1] was 4.23%; in [2], 3.02%; in assay [3], 2.47%; in [4] it was -0.15%; in [5] it was 0.86%; in assay [6] it was 2%. The inhibition in assay [7] turned out to be 0.84%; in assay [8], 1.16%; in assay [9], 0.29%; in assay [10], 3.25%.

With `NS(=O)(=O)c1cccc(-c2cc3ccncc3cc2OCc2ccccc2)c1`, the inhibition was 7.06% in assay [1]; 8.52% in assay [2]; 11.3% in assay [3]; 3.31% in assay [4]; 3.45% in assay [5]; 2.26% in assay [6]. Besides, the inhibition in [7] was 3.2%; in [8], 0.47%; in assay [9], 0.96%; in assay [10] it was 4.23%.

Turning to `Cc1cc(Cl)cc2c1NC(=O)C2=NNc1ccc(S(N)(=O)=O)cc1`, the inhibition in [1] was 1.04%; in assay [2] it was 0.35%; in assay [3] it was 8.3%; in assay [4], -1.42%; in assay [5], 3.61%; in assay [6], 1.16%. Also, the inhibition was 3.77% in assay [7], 0.2% in assay [8], -0.6% in [9] and 4.14% in assay [10].

As for `COc1cc(Nc2nccc(-c3cnn4ncccc34)n2)cc(OC)c1`, the inhibition in assay [1] amounted to 17.4%; in assay [2] it was 69.1%; in assay [3], 84.8%; in [4], 1.03%; in assay [5] it was 5.11%; in [6], 0.3%. Moreover, the inhibition in assay [7] was found to be 6.76%; in assay [8] it was 0.86%; in assay [9] it was 6.41%; in assay [10], 3.61%.

For the compound `COc1cccc(-n2nc(C)c3c(N/N=C(\C)c4ccncc4)ncnc32)c1`, the inhibition is 1.4% in [1]; 3.11% in assay [2]; 2.97% in assay [3]; 0.77% in assay [4]; -2.02% in [5]; -0.07% in assay [6]. Besides, the inhibition in assay [7] is 0.93%; in [8] it was -0.6%; in assay [9], 2.19%; in assay [10] it was -1.72%.

Take `NC(=O)c1sc(-n2cnc3ccccc32)cc1OCc1ccccc1Br`: the inhibition in assay [1] came to 4.98%; in assay [2], 7.8%; in assay [3], 29.1%; in assay [4], 3.67%; in [5], 8.3%; in assay [6], 3.06%. Also, the inhibition in assay [7] was found to be 17.1%; in [8] it was 0.13%; in [9] it was 2.21%; in assay [10], 1.7%.

As to `COC(=O)c1cncc(/C=C/c2c(C)cc(O)cc2C)c1`, the inhibition in assay [1] was 2.21%; in [2] it was 3.22%; in assay [3], 8.1%; in [4], -1.29%; in assay [5], 7.61%; in assay [6], 1.09%. For the same compound, the inhibition in [7] is 6.54%; in assay [8], -0.5%; in assay [9] it was -0.32%; in assay [10] it was 1.91%.

`CCS(=O)(=O)c1ccc(OC)c(Nc2nccc(N(C)c3ccc4c(C)n[nH]c4c3)n2)c1`: the inhibition in assay [1] was 3.91%; in [2], -0.8%; in [3] it was -2.26%; in assay [4] it was 0.17%; in assay [5] it was 4.69%; in [6], 3.82%. Also, the inhibition worked out at 4.12% in assay [7], 3.64% in assay [8], 0.51% in assay [9] and 2.57% in assay [10].

As for `Cc1ccc(Nc2ccnc(Nc3cccc(C(N)=O)c3)n2)cc1O`, the inhibition worked out at 5.29% in assay [1]; 7.76% in [2]; 41.1% in assay [3]; 0.1% in [4]; 6.23% in assay [5]; 2.24% in assay [6]. For the same compound, the inhibition in assay [7] is 9.72%; in [8], 1.34%; in [9], 4.12%; in assay [10], 3.21%.

For the compound `Cc1ccc2c(-c3ccnc(Nc4cccc(C(F)(F)F)c4)n3)c(-c3ccccc3)nn2n1`, the inhibition stood at 3.47% in assay [1]; 4.18% in assay [2]; 5.3% in [3]; 2.22% in assay [4]; 1.34% in assay [5]; 1.33% in assay [6]. The inhibition in assay [7] was determined as 3.25%; in assay [8], 0.64%; in [9] it was 2.72%; in assay [10], 2.64%.

Consider `COc1cccc(-n2ncc3c(N/N=C/c4ccc(S(C)(=O)=O)cc4)ncnc32)c1`, for which the inhibition was 4.43% in assay [1]; 14.7% in assay [2]; 37.4% in assay [3]; 13.7% in [4]; 52.5% in [5]; 20.1% in assay [6]. Moreover, the inhibition in [7] was 60.8%; in [8] it was 0.78%; in assay [9], 0.51%; in assay [10], -0.15%.

Turning to `CC(C)c1ccc2c(c1)NC(=O)/C2=N/Nc1ccc(S(N)(=O)=O)cc1`, the inhibition is 0.27% in [1]; 11% in [2]; 41.7% in assay [3]; 0.3% in assay [4]; 1.21% in [5]; -0.18% in assay [6]. For the same compound, the inhibition was 7.2% in [7], -0.63% in [8], 1.05% in [9] and -0.9% in assay [10].

On to `ON=C1CCc2cc(-c3nc(C4CCNCC4)[nH]c3-c3ccncc3)ccc21`, for which the inhibition in assay [1] was 2.64%; in [2] it was 0.54%; in [3] it was 1.89%; in assay [4] it was 1.34%; in assay [5], 0.41%; in assay [6] it was -0.35%. Besides, the inhibition in [7] was 1.99%; in assay [8], 0.14%; in assay [9], 11.8%; in [10], 1.63%.

In the case of `Nc1nccc(-c2c(-c3ccc(F)cc3)nn3cc(C(F)(F)F)ccc23)n1`, the inhibition in assay [1] is 0.34%; in assay [2], 0.16%; in assay [3], -3%; in assay [4], -0.37%; in assay [5], 0.47%; in [6] it was 0.15%. Moreover, the inhibition is -0.77% in assay [7], -1.67% in assay [8], -2.05% in [9] and 0.49% in assay [10].

The values above are taken from ChEMBL document CHEMBL1961873, “Compounds: GSK PKIS; Assays: Nanosyn kinase panel” (2012).
